# Vaccinia mCherry: vaccinia inhibition (mCherry reporter); AID 720579; Vaccinia virus mCherry reporter infection, fluorescence; Potency, µM (top dose mostly 36.5 µM), inactives show top-dose activity change, negative = inhibition, actives largely listed as inhibitors; hit rate 0.63% among 310,000; calls by dose curve; tested in A549 cells; also: potency is read from the fitted curve at half-maximal effect; nearly all actives have a fitted effect of over 35% in size
# HCMV antiviral: human cytomegalovirus inhibition. HFF cells, HCMV-luciferase reporter, 72 h; active compounds read low. activity change, negative = inhibition, % at 57.5 µM. hit rate 4.5% among 410,000. AID 1259415; in the data active = activity change below about -60%; inconclusive = no clear call, values can overlap the other calls; inactive = above about -39%
#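 Two-dose cell screen: HFF monolayers treated with compounds and infected with luciferase-expressing HCMV at 1 PFU/cell, 72 h at 37C, then lysed for luciferase measurement.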
# Vaccinia Venus: vaccinia inhibition (Venus reporter); Vaccinia virus Venus reporter expression, fluorescence; Potency, µM (highest dose often 36.5 µM), without a hit: at the highest dose activity change, negative = inhibition, hits mostly inhibitors; hit rate 0.46% among 330,000; calls by dose curve; tested in A549 cells; also: potency is read from the fitted curve at half-maximal effect; nearly all actives have a fitted effect of over 30% in size
# MARV entry inh: blocks Marburg virus binding to or entry into cells; hit rate 1.8% among 300,000; Potency, µM (titrated, usually from 37.8 µM), for the others: top-dose activity change, negative = inhibition, hits mostly inhibitors; Marburg virus pseudotyped entry inhibition, cell reporter; calls by dose curve; tested in HEK293 cells; also: potency is read from the fitted curve at half-maximal effect
# FMDV inh: foot and mouth disease virus antiviral activity. Potency, µM (series often up to 57.9 µM), for inactives: top-dose activity change, negative = inhibition, hits mostly inhibitors. FMDV antiviral cell-based qHTS. hit rate 1.2% among 410,000. AID 1159524; calls by dose curve; tested in HEK293T cells; also: read-out not given here; potency is read from the fitted curve at half-maximal effect; nearly all actives have a fitted effect of over 45% in size
# LASV entry inh: inhibitors of Lassa virus binding or cell entry. hit rate 1.2% among 300,000. Potency, µM (doses to about 37.9 µM), inactives show top-dose activity change, negative = inhibition, hits mostly inhibitors. Lassa virus pseudotype entry inhibition, cell reporter; calls by dose curve; tested in HEK293 cells; also: potency is read from the fitted curve at half-maximal effect; nearly all actives have a fitted effect of over 50% in size
# Numbers without * were called inactive; i = inactive; ? = inconclusive; . = no result given; [ ] = remark or other dose. Shown are actives, neighbours in structure and some others; about 6.5% of the full set was active somewhere. % is scaled to controls: 0 for no effect and ±100 for the full control effect.
SMILES,Vaccinia mCherry,HCMV antiviral,Vaccinia Venus,MARV entry inh,FMDV inh,LASV entry inh
Cc1c(C)c2c(OCC(=O)N[C@@H](C)C(=O)O)cc3c(c2oc1=O)CCC(C)(C)O3,-6%,15,0%,8%,-8%,-4%
Cc1nn2c(NCc3ccccn3)cc(C(C)(C)C)nc2c1-c1ccccc1,.,-97*,.,.,?,.
Cc1ccc(CS(=O)(=O)c2ncc(Cl)c(C(=O)Nc3nnc(C(C)C)s3)n2)cc1,10%[7.34 µM],-98*,-9%,?,11µM*,?
CN(C(=O)OC(C)(C)C)c1ccc(-c2nc3ccccc3s2)cc1,.,-95*,.,.,100µM*,.
COc1cc(C)c(C)cc1S(=O)(=O)Nc1cccc(-c2ccc(N3CCOCC3)nn2)c1,i,22,-8%,.,11%,-8%[46.1 µM]
CC1(C(=O)NS(=O)(=O)C2CC2)CCCN(C(=O)c2cccs2)C1 (stereo not given),37%,-61*,11%,.,4%,.
CO[C@H]1[C@H](NC(=O)c2ccsc2)c2ccccc2C12CCN(Cc1cc3ccccc3o1)CC2,-21%,.,-14%,.,?,.
COCCC(=O)NCC1Cc2cc(Cl)cc(-c3ccc4[nH]ccc4c3)c2O1 (stereo not given),-9%,.,-4%,.,1%,.
COc1ccc(Cn2c(C(=O)O)c(CNCc3ccccc3F)c3ccc(OC)cc32)cc1,-11%,-76*,-7%,.,16%,?
O=C1c2cccc3cccc(c23)C(=O)N1CCO,-14%,?,1%,.,-14%,.
OCCN1CCN(CC/C=C2/c3ccccc3Sc3ccc(C(F)(F)F)cc32)CC1,-16%,-30,-29%,8.9µM*,-23%,5.8µM*
CCOC(=O)N1CCC(NC(=O)c2cnn(-c3ccc(C)cc3)c2-n2cccc2)CC1,-11%,-2,-11%,.,6%,3%[46.1 µM]
Cc1cc(C(=O)c2ccccc2)c(NC(=O)CCl)s1,-2%,53,-16%,1µM*,?,-16%
O=C(Nc1cccnc1Cl)c1cnn2c1NC(=C1CC1)C=C2C(F)F,-18%,.,-21%,.,.,.
COc1ccc(C(C(=O)NC(C)(C)C)n2c(-c3ccc(=O)[nH]c3)nc3ccccc32)cc1 (stereo not given),-13%,-86*,-15%,.,0%,.
C[C@H]1C=CCC(=O)N[C@@H](c2ccccc2)[C@@H](C)C=CCC(=O)N[C@@H]1c1ccccc1,.,.,.,?,.,-13%[14.3 µM]
CCN(Cc1ccncc1)Cc1ccc2c(c1)CN(C(=O)c1ccccc1)CCO2,-7%,.,5%,.,-2%,.
O=C(NCc1ccco1)C1CCN(c2nnc(-n3cccc3)s2)CC1,i,-67*,-5%,.,-3%,.
CCN1CCCC1CNC(=O)c1cnn(-c2ncc3c(n2)-c2ccc(OC)cc2CC3)c1C1CC1 (stereo not given),i,.,-3%,.,-8%,.
COC(=O)C1CCN(Cc2ccc3c(c2)CN(C(=O)c2ccnn2C)CCO3)CC1,-13%,.,-7%,.,2%,.
O=C(Nc1ccncc1)c1c(Cl)cccc1Cl,.,-66*,.,.,-2%,.
CCOC(=O)N1CCN(c2cc(N3CCOCC3)c(F)cc2[N+](=O)[O-])CC1,-11%,6,-6%,-7%,0%,7.9µM*
CSc1cccc(NC(=S)N(CCCN2CCCC2)Cc2cccn2Cc2ccc(Cl)cc2)c1,?,?,?,6.3µM*,40µM*,2.8µM*
O=C(CCCSc1nnc(SCCCC(=O)c2ccc(F)cc2)s1)c1ccc(F)cc1,?,-16,11µM*,?,.,?
Oc1cc(-c2nc3ccccc3s2)cc2c1OCCN(Cc1cccn1-c1ccccn1)C2,-15%,.,-15%,.,16%,.
SMILES,Vaccinia mCherry,HCMV antiviral,Vaccinia Venus,MARV entry inh,FMDV inh,LASV entry inh
C[C@@H]1CC[C@H]2C(=O)N(Cc3ccccc3)C[C@@H](O)CN2[C@@H]1c1cccc(Br)c1,.,.,.,-22%[14.2 µM],.,7%[14.3 µM]
CCOc1cccc(/C=C(/C#N)c2nc3ccccc3[nH]2)c1OCC(=O)O,.,-101*,.,.,-12%,.
Cc1nc2c(ccc3nc(NC(=O)C(c4ccccc4)c4ccccc4)sc32)s1,?,1,?,-6%,13µM*,7%
CC(C)CNc1ncnc2c1ncn2[C@H]1CN(Cc2ccc(-c3ccccc3)cc2)C[C@@H](CO)O1,?,-73*,?,.,?,.
COc1ccc(C=O)cc1COc1ccccc1F,-3%,-34,-20%,?,?,?
O=C(N[C@@H](Cc1cccnc1)C(=O)N1CCC[C@H]1C(=O)NCCc1ccccc1Cl)c1cccs1,.,-17,.,.,.,.
Cc1ccc(C(C)C)c(OCc2ccc(C(=O)N/N=C/c3cccc(O)c3O)cc2)c1,10µM*,.,?,7.3µM*,?,12µM*
Clc1ccc2nc(-c3ccc(Br)s3)cn2c1,.,6,.,?,-18%,8.2µM*
O=C(Nc1ccccc1N1CCCCC1)C1CCN(S(=O)(=O)c2ccccc2C(F)(F)F)CC1,-11%,-61*,-9%,?,-21%,?
Cc1ccccc1N1CCN(C(=O)C2CCC(=O)N(C3CCCC3)C2)CC1 (stereo not given),.,21,.,.,-18%,.
CCCCOc1c(Cl)cc(C(=O)N(Cc2ccc(C)o2)C2CCS(=O)(=O)C2)cc1Cl (stereo not given),-8%,-110*,-10%,?,?,-2%[46.1 µM]
Brc1cccc(-c2nnc(SCc3nc4ccccc4[nH]3)o2)c1,10µM*,2,?,-3%,?,-1%
COc1ccc2c(c1)c1nnc(SC)nc1n2Cc1ccccc1,-10%,.,-10%,.,.,.
CCc1c(C)sc2c1CCN(Cc1ccccc1)C2c1ccccc1 (stereo not given),-29%,-102*,-10%,.,-24%,?
Cc1ccc(C2CC(=O)c3cnc(N4CCc5ccccc5C4)nc3C2)cc1 (stereo not given),.,56,.,-1%,-5%,3.7µM*
O=C(COc1ccccc1F)NNC(=O)Cn1c(=O)cnc2ccccc21,.,0,.,.,-1%,.
Fc1ccc(-c2ncn(C3CCNCC3)c2-c2ccnc(Oc3ccc(Oc4ccccc4)cc3)n2)cc1,.,.,.,.,.,13µM*
Cc1nn(C(=O)c2ccc(Cl)cc2)c(C)c1S(=O)(=O)N1CCOCC1,4%,-2,-6%,.,-5%,19%[46.1 µM]
CC1=Nc2cc(Cl)ccc2Oc2ccccc21,0%,-22,-2%,2%[46.1 µM],-3%,-6%
O=c1c2ccccc2[nH]c(=S)n1-c1ccc(Br)cc1,-10%,-36,-12%,0%[46.1 µM],44%,4%[46.1 µM]
COc1ccc2nc(Nc3nc(CSc4ccc(C)cc4)cc(=O)[nH]3)nc(C)c2c1,9%,-67*,-1%,-1%[46.1 µM],4%,8%
Cc1ccc(CNC(=O)C2CCCN(S(=O)(=O)c3cn(C)cn3)C2)cc1 (stereo not given),-13%,-15,-8%,.,25%,?
CCC(CO)Oc1cc(NCc2ccc(C(C)(C)C)cc2)c2ncn(C(C)C)c2c1 (stereo not given),13µM*,18,?,.,-20%,.
CCCCCCOc1ccc(/C=C/C(=O)Nc2sc3c(c2C(=O)OC)CCC3)cc1OC,-27%,-107*,-13%,.,14µM*,20%[46.1 µM]
